Only some compounds are listed: those with a hit (about 3.1% of all), similar ones and a draw of the others.
EWS-Fli inh – EWS/Fli-driven NR0B1 reporter inhibitors, primary screen, A673 cells, NR0B1 luciferase, luminescence, MLPCN library | viability-normalised | inhibition, % at 12.6 µM | 0.67% of 350,000 active | AID 651661, 2012;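 active = mean inhibition of at least 50% after viability correction, with every replicate also passing that limit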;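 note: firefly luciferase signal divided by Alamar Blue viability fluorescence both relative to DMSO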
TROY NFkB inh – inhibitors of TROY-driven NF-kB signaling, primary screen, Q293 LMP1-TROYcd cells, NF-kB luciferase, uHTS | Q293 LMP1-TROYcd NF-kB luciferase reporter, 4 h | inhibition, % at 10 µM | 0.98% of 360,000 active | AID 1347056, 2019;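 active = compounds whose plate-normalised and pattern-corrected inhibition of the luciferase reporter signal at the single screening dose is 50% or more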
TWEAK Fn14 block – inhibitors of TWEAK-Fn14 signaling, primary screen, luciferase reporter cells, uHTS; AID 1159606, 2016; TWEAK-stimulated Fn14 reporter cells, luciferase luminescence, 8 h; inhibition, % at 10 µM; 2% of 360,000 active; in the data active = inhibition above about 50%
PAX8 inh HTS – inhibitors of PAX8-driven TPO luciferase reporter, primary screen, RMG-I cells, single concentration | SteadyGlo, 24 h | inhibition, % at 12.6 µM | 1.2% of 360,000 active;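 active = mean replicate inhibition at least 60% with every replicate also reaching 60%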;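 note: luciferase light reporting Pax8 driven TPO promoter activity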
LMP1 NFkB inh – EBV LMP1-driven NF-kappaB luciferase reporter inhibitors, primary screen, cell-based, luminescence, single point. LMP1-induced NF-kappaB luciferase reporter cells. inhibition, % at 12.5 µM. 0.69% of 350,000 active; in the data active = inhibition above about 41%
LGR2 antag – inhibitors of bursicon-induced LGR2 CRE-luciferase signal, primary screen, cell-based, HEK293, CRE-luciferase reporter, bursicon stimulation; AID 720647, 2013; inhibition, % at 9.99 µM; Drosophila bursicon receptor LGR2 (rickets); 0.35% of 380,000 active; bursicon-stimulated, 4 h;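 active = drop in luminescence signal, shown as inhibition above about 50% in the replicate tests, limit read from the data, passing the limit was not always enough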;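 note: agonist challenge used bursicon conditioned medium at about half maximal strength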
Each line names hits and unclear results; the compound was inactive in the other large screens.

O=C1CNC[C@H]2[C@@H](c3ccc(Br)cc3)[C@H](CO)N12	none (no result: TROY NFkB inh, TWEAK Fn14 block, LMP1 NFkB inh)
O=C(Cc1cccnc1)N1CCCCN2[C@H](CO)[C@@H](c3ccc(C#CC4(O)CCCC4)cc3)[C@H]2C1	none (no result: TROY NFkB inh, TWEAK Fn14 block, LMP1 NFkB inh)
Nc1cc(N2CCNCC2)c([N+](=O)[O-])cc1Cl	none (no result: EWS-Fli inh)
CCCN1[C@@H]2Cn3c(cccc3=O)[C@H]1[C@@H](C(=O)N(C)C)[C@@H]2CO	none (no result: TROY NFkB inh, TWEAK Fn14 block, PAX8 inh HTS, LMP1 NFkB inh)
COC(=O)[C@@H]1[C@@H](CO)[C@@H]2Cn3c(ccc(-c4ccc(OC)cc4)c3=O)[C@H]1N2C(=O)c1ccccc1F	none (no result: TROY NFkB inh, TWEAK Fn14 block, LMP1 NFkB inh)
O=[N+]([O-])c1ccc(NCc2ccc(Cl)cc2)c2ccncc12	TWEAK Fn14 block 51
CCC(C)C(=O)N[C@@H](c1ccccc1)[C@@H](O)C(=O)O[C@H]1C[C@@]2(O)[C@@H](OC(=O)c3ccccc3)C3[C@](C)(C(=O)[C@H](OC(C)=O)C(=C1C)C2(C)C)[C@@H](O)C[C@H]1OC[C@@]31OC(C)=O (some centres undefined)	EWS-Fli inh 56.2 (no result: PAX8 inh HTS)
N[C@@H](Cc1ccc(N(CCCl)CCCl)cc1)C(=O)O	LMP1 NFkB inh 49.9
O=C1NCN(c2ccccc2)C12CCN(C(c1cccc3ccccc13)c1nnnn1-c1ccc3c(c1)OCCO3)CC2 (centres undefined)	none (no result: LMP1 NFkB inh)
O=C(Cc1ccccn1)N1CCCCN2[C@H](CO)[C@@H](c3ccc(-c4ccc(F)cc4)cc3)[C@@H]2C1	none (no result: TROY NFkB inh, TWEAK Fn14 block, LMP1 NFkB inh)
CCC(c1nnnn1-c1ccc2c(c1)OCCO2)N1CCC(n2c(=O)[nH]c3ccccc32)CC1 (centres undefined)	PAX8 inh HTS 85 (no result: LMP1 NFkB inh)
NC(Cc1ccc(O)cc1)C(=O)NN=Cc1ccc(N(CCCl)CCCl)cc1 (centres undefined)	EWS-Fli inh 57.4, LMP1 NFkB inh 47.5
CCC(C)C1NC(=O)C2CCCN2C(=O)C(CC(C)C)OC(=O)CCNC(=O)C(C)N(C)C(=O)C(C(C)C)N(C)C1=O (centres undefined)	PAX8 inh HTS 72.2
CCN(CC)C(=O)c1ccc(NC(=O)Nc2ccccc2F)cc1	EWS-Fli inh 61.7, TROY NFkB inh 76.3, TWEAK Fn14 block 71.8, LMP1 NFkB inh 51.1, LGR2 antag 75.0
CCCCCc1nc2c(c(=O)c3ccccc3n2C)c(=O)n1C1CCCCCC1	TROY NFkB inh 89 (no result: PAX8 inh HTS, LGR2 antag)
COC(=O)[C@@H]1[C@@H](CO)[C@@H]2Cn3c(ccc(-c4ccccc4)c3=O)[C@H]1N2CCc1ccccc1	none (no result: TROY NFkB inh, TWEAK Fn14 block, PAX8 inh HTS, LMP1 NFkB inh)
COC(=O)[C@@H]1[C@@H](CO)[C@@H]2Cn3c(cccc3=O)[C@H]1N2C(=O)C1CCC1	none (no result: TROY NFkB inh, TWEAK Fn14 block, PAX8 inh HTS, LMP1 NFkB inh, LGR2 antag)
Cc1ccc(OC(=O)N(C)C[C@H]2OCc3ccccc3-c3c(n(C)c4ccccc34)C(=O)N([C@@H](C)CO)C[C@H]2C)cc1	none (no result: TROY NFkB inh, TWEAK Fn14 block, LMP1 NFkB inh)
O=C(Cc1ccccc1)N1CCCCN2[C@H](CO)[C@H](c3ccc(C#CC4(O)CCCC4)cc3)[C@H]2C1	none (no result: TROY NFkB inh, TWEAK Fn14 block, LMP1 NFkB inh)
CCC(=O)N1[C@@H]2Cn3c(ccc(-c4ccc(F)cc4)c3=O)[C@H]1[C@@H](C(=O)OC)[C@@H]2CO	none (no result: TROY NFkB inh, TWEAK Fn14 block, LMP1 NFkB inh)
Cc1cccc(S(=O)(=O)N2[C@@H]3Cn4c(ccc(-c5ccccc5)c4=O)[C@H]2[C@@H](C(=O)O)[C@@H]3CO)c1	none (no result: TROY NFkB inh, TWEAK Fn14 block, LMP1 NFkB inh)
O=[N+]([O-])c1ccc(N2CCOCC2)c2c1no[n+]2[O-]	TWEAK Fn14 block 103, PAX8 inh HTS 98 (no result: LGR2 antag)
CCC(=O)[C@@H](C)[C@@H](O)[C@H](C)C[C@@H](C)C1OC(=O)C[C@@]2(O)CC=C(C)C(O2)C(C)=CCCC[C@H](O[C@H]2C[C@@H](OC(N)=O)[C@H](O)[C@@H](C)O2)C=C[C@H](C)C[C@H]1C (some centres undefined)	TWEAK Fn14 block 88.9 (no result: EWS-Fli inh, PAX8 inh HTS, LMP1 NFkB inh, LGR2 antag)
O=c1[nH]c2ccccc2n1C1CCN(C(c2ccccc2)c2nnnn2-c2ccc3c(c2)OCCO3)CC1 (centres undefined)	TWEAK Fn14 block 52, PAX8 inh HTS 81 (no result: LMP1 NFkB inh)
CC(C)CC(NC(=O)CCCNC(=O)CCC(=O)OC1O[C@H]2OC3(C)CC[C@H]4[C@H](C)CCC(C1C)C24OO3)C(=O)O (some centres undefined)	PAX8 inh HTS 73.8
O=[N+]([O-])c1ccc(N2CCNCC2)cc1N1CCCCC1	PAX8 inh HTS 83.1
CCCNC(=O)[C@@H]1[C@@H](CO)[C@@H]2Cn3c(cccc3=O)[C@H]1N2CCC	none (no result: TROY NFkB inh, TWEAK Fn14 block, LMP1 NFkB inh)
CCN(CCNc1ccc([N+](=O)[O-])c2cccnc12)S(=O)(=O)c1ccccc1	none (no result: EWS-Fli inh)
Cc1ccc(-c2cc(-c3ccccc3)cc(-c3ccccc3)[n+]2-c2ccccc2)cc1	EWS-Fli inh 61, TROY NFkB inh 84, TWEAK Fn14 block 104, PAX8 inh HTS 95
CC1=C(O)C(=O)C=C2C1=CC=C1C2(C)CCC2(C)C3CC(C)(C(=O)O)CCC3(C)CCC12C (centres undefined)	EWS-Fli inh 64.7, TROY NFkB inh 89.4, TWEAK Fn14 block 106.1, PAX8 inh HTS 118.8, LMP1 NFkB inh 87.6 (no result: LGR2 antag)
COc1ccc(-n2nnnc2C(C2CC2)N2CCC(n3c(=O)[nH]c4ccccc43)CC2)cc1 (centres undefined)	none (no result: LMP1 NFkB inh)
CN(C)CC#Cc1ccc([C@@H]2[C@H](CO)N3CCCCN(C(=O)Cc4ccccn4)C[C@@H]23)cc1	none (no result: TROY NFkB inh, TWEAK Fn14 block, LMP1 NFkB inh)
Cc1c(NS(=O)(=O)c2ccccc2)ccc([N+](=O)[O-])c1Cl	TROY NFkB inh 59.5 (no result: PAX8 inh HTS)
CCCNC(=O)[C@@H]1[C@@H](CO)[C@@H]2Cn3c(cccc3=O)[C@@H]2N1C	none (no result: TROY NFkB inh, TWEAK Fn14 block, LMP1 NFkB inh)
CCOC(=O)c1cccc(-[n+]2c(-c3ccccc3)cc(-c3ccccc3)cc2-c2ccccc2)c1	PAX8 inh HTS 89
O=C(Cc1ccccn1)N1CCCCN2[C@@H](CO)[C@@H](c3ccc(-c4ccccc4)cc3)[C@@H]2C1	none (no result: TROY NFkB inh, TWEAK Fn14 block, LMP1 NFkB inh)
COc1ccc(-n2nnnc2C(c2cccc3ccccc23)N2CCC3(CC2)C(=O)NCN3c2ccccc2)cc1 (centres undefined)	TWEAK Fn14 block 52.7 (no result: LMP1 NFkB inh)

From PubChem
